Reference: PubChem BioAssay AID588738 (National Center for Advancing Translational Sciences (NCATS), 2011)
Calls of active or inactive are those of the source. The rule behind the calls is not given here.

assay: High Content Assay for Compounds that inhibit the Assembly of the Perinucleolar Compartment:Cell Migration SAR; settings: PC3M 3D collagen invasion, Hoechst imaging, 5 d
Excerpt: The perinucleolar compartment (PNC) is a non-membrane-bound nuclear subdomain that is associated with but structurally distinct from the nucleolus. The PNC is a heritable trait, in which the number of PNCs per cell in daughter cells often mimics that of their mother cells. The PNC is heterogeneous in shape, is stable through interphase, disassembles during mitosis, and reassembles in early G1. The PNC is concentrated with newly synthesized RNA polymerase III (pol III) RNAs (MRP RNA, RNAse P H1 RNA, hY RNAs[hY1, 2, 5], Alu RNA, and SRP [7SL] RNA) and RNA binding proteins (nucleolin, PTB, CUG-BP, KSRP, Raver1, Raver2, and Rod). […] In collaboration between Sui Huang from Northwestern University and the NCGC, a high content assay was developed and screened. The hits were then tested in follow-up assays. High-content tumor cell migration assays in 3-dimensional extracellular matrices are powerful tools for modeling and understanding the biology of this critical step in the process of metastasis. However, most of the available methods are not amenable to the throughput required by studies of comparative pharmacology or small scale screening. For this reason, we worked with BellBrook Labs(R) to test our compounds in their automated high-content tumor cell invasion assays.[35] […]

Row | SMILES | Potency
1 | N=c1c2c(-c3ccccc3)c(-c3ccccc3)n(Cc3ccccc3)c2ncn1C1CCC(O)CC1 (stereo unspecified) | 3.98 µM (active)
